Screening results from PubChem.
RECQ1 inh-1: blocks DNA unwinding by human RECQ1; Potency, µM (doses to about 57.3 µM), usual class: inhibitors; AID 2549; P46063; hit rate 0.54% among 240,000; RECQ1 DNA unwinding, red fluorescence kinetic read; further: nearly all actives have a fitted effect of over 30% in size
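RECQ1T1 50 nM; forked duplex (20 bp + 30-nt ss tails) 200 nM, ATP 2 mM final; pH 8.0, 2 mM MgCl2, 2.5 ug/ml poly(dI-dC); 15 min compound preincubation; discontinuous kinetic read over 2 h at RT.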
WRN helicase inh: WRN helicase (human) inhibition; WRN helicase unwinding, fluorescent forked duplex, kinetic; Q14191; hit rate 0.46% among 360,000; Potency, µM (top dose mostly 114 µM), actives largely listed as inhibitors; AID 651768; further: nearly all actives have a fitted effect of over 55% in size
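Kinetic red-fluorescence monitoring (525/598 nm) tracks WRN helicase activity after 100 nM fluorophore-quencher forked duplex and 2 mM ATP are added to 20 nM enzyme pretreated 15 min at room temperature with compound.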
BLM inh: blocks DNA unwinding by human BLM helicase; P54132; recombinant BLM DNA unwinding, fluorescence dequenching; Potency, µM (titrated, usually from 56.1 µM), usual class: inhibitors; hit rate 0.2% among 350,000; AID 2528; further: nearly all actives have a fitted effect of over 35% in size
TRb SRC2 PPI: inhibitors of human thyroid hormone receptor beta-SRC2 interaction | P10828 | TRbeta-SRC2 peptide binding, fluorescence polarization; receptor liganded with 1 µM T3 | Potency, µM (doses to about 106 µM), usual class: inhibitors | hit rate 0.065% among 280,000 | AID 1469; further: nearly all actives have a fitted effect of over 50% in size
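Polarization signal, normalized between peptide-alone and full complex controls, measured compound effects on T3-liganded human TRb LBD (0.6 uM) binding 20 nM Texas Red SRC2 peptide after 5 hr.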
APEX1 inh: blocks human APE1 abasic DNA cleavage. recombinant APE1, TAMRA/BHQ-2 abasic DNA cleavage fluorescence. Potency, µM (highest dose often 65.8 µM), most hits filed as inhibitors. hit rate 0.35% among 350,000. AID 2517; further: nearly all actives have a fitted effect of over 55% in size
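Incision of a quenched TAMRA/BHQ-2 THF abasic-site duplex (50 nM) by 0.75 nM APE1, after 15 min compound preincubation, measured as fluorescence increase over three 60 s reads. Values normalized to buffer, DMSO and NSC13755 control wells.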
TR SRC2 fluor cs: counter-screen for TRb-SRC2 inhibitors: fluorescence interference. TRb/SRC2 Texas Red total fluorescence interference. Potency, µM (top dose mostly 106 µM). hit rate 0.29% among 280,000. AID 1479; active means well fitted curve in either direction with a large enough effect; inconclusive means small, poorly fitted or top-dose-only effect
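Flags fluorescent or light-absorbing compounds by total fluorescence, S + 2P, at 555 nm excitation and 632 nm emission. Mixture: 20 nM Texas Red SRC2 peptide, 0.6 uM human TRb LBD, 1 uM T3, 5% DMSO; compound exposure 5 h at ambient temperature.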
RECQ1 inh conf: confirmation of human RECQ1 helicase inhibitors | hit rate 28% among 610 | shares compounds with RECQ1 inh-1 | Potency, µM (series often up to 229 µM), actives largely listed as inhibitors | RECQ1 helicase DNA unwinding, fluorescence | AID 2708; further: nearly all actives have a fitted effect of over 45% in size
ADP FP counter: displaces ADP in a fluorescence polarization counter-screen for RECQ1 hits. shares compounds with RECQ1 inh-1. ADP fluorescence polarization displacement counterscreen. Potency, µM (top dose mostly 228 µM), hits mostly inhibitors. hit rate 27% among 530; further: nearly all actives have a fitted effect of over 45% in size
RECQ1 inh-2: blocks human RECQ1 DNA unwinding | shares compounds with RECQ1 inh-1 | recombinant RECQ1 DNA unwinding, red fluorescence | Potency, µM (highest dose often 119 µM), most hits filed as inhibitors | hit rate 15% among 1,100 | AID 504841; further: nearly all actives have a fitted effect of over 50% in size
A number is an active result; [ ] = remark or other dose. Rows were chosen to be rich in hits. Some 0.91% of all compounds tested hit in one or more screens of this group. Unless noted, the call rests on the fitted dose curve; in most records, active means well fitted curve in the direction sought with a large enough effect; inconclusive means small, poorly fitted or top-dose-only effect, or another doubt; inactive means no such curve, though single readings can be large; an effect the other way counts as inactive or inconclusive.

Results for COCCn1c(C)cc(C(=O)CSc2nnc(-c3cccnc3)n2-c2ccccc2F)c1C ?
RECQ1 inh-1: 3.2µM; WRN helicase inh: inactive[11.6 µM]; BLM inh: inactive; TRb SRC2 PPI: inactive; APEX1 inh: inactive; TR SRC2 fluor cs: inactive; RECQ1 inh conf: inconclusive; ADP FP counter: 50µM

What do the screens show for `O=[N+]([O-])c1cc(F)c2cccnc2c1O`?
RECQ1 inh-1: inconclusive; WRN helicase inh: inactive; BLM inh: inconclusive; TRb SRC2 PPI: inactive; APEX1 inh: inactive; TR SRC2 fluor cs: inconclusive; RECQ1 inh-2: inactive

How did COc1ccc(S(=O)(=O)N2CCN(C(=O)c3ccc(C)o3)CC2)cc1 do in these assays?
WRN helicase inh: inactive; BLM inh: inactive; APEX1 inh: inactive

Results for Cc1ccc(CNC(=O)C2CCN(S(=O)(=O)c3cccs3)CC2)o1 ?
RECQ1 inh-1: inconclusive; WRN helicase inh: inactive; BLM inh: inactive; TRb SRC2 PPI: inactive; APEX1 inh: inactive; TR SRC2 fluor cs: inactive; RECQ1 inh-2: inactive

How did CCOc1ccc(C=NNc2ccc(S(=O)(=O)Nc3ccccc3C(=O)O)cc2[N+](=O)[O-])cc1 do in these assays?
WRN helicase inh: inactive; APEX1 inh: inactive

How did CCCNC(=O)NS(=O)(=O)c1ccc(Cl)cc1 do in these assays?
RECQ1 inh-1: inactive; WRN helicase inh: inactive; BLM inh: inactive; TRb SRC2 PPI: inactive; APEX1 inh: inactive; TR SRC2 fluor cs: inconclusive

How did CN(C)c1ccc(-c2nc(Nc3ccncc3)c3ccccc3n2)cc1 do in these assays?
RECQ1 inh-1: inconclusive; BLM inh: inactive; TRb SRC2 PPI: inactive; APEX1 inh: inactive; TR SRC2 fluor cs: inactive; RECQ1 inh-2: inconclusive

How did O=C(O)c1cc(N/N=C/c2ccc(N3CCOCC3)s2)ccc1Cl do in these assays?
RECQ1 inh-1: 14µM; WRN helicase inh: inconclusive; BLM inh: inactive; TRb SRC2 PPI: inactive; APEX1 inh: 16µM; TR SRC2 fluor cs: inactive; RECQ1 inh conf: inactive

How did Oc1ccc(NCc2ccc(OCc3ccccc3)cc2)cc1 do in these assays?
WRN helicase inh: inactive[11.6 µM]; BLM inh: inconclusive; TRb SRC2 PPI: inactive[11.2 µM]; APEX1 inh: inactive; TR SRC2 fluor cs: inactive[11.2 µM]

Results for COc1ccc(C(=O)Nc2nc(C)cc(C)n2)cc1 ?
RECQ1 inh-1: inconclusive; WRN helicase inh: inactive; BLM inh: inactive; TRb SRC2 PPI: inactive; APEX1 inh: inactive; TR SRC2 fluor cs: inactive; RECQ1 inh-2: inactive

How did Nc1nc(Nc2ccc(Cl)cc2)nc(NCc2ccco2)c1[N+](=O)[O-] do in these assays?
RECQ1 inh-1: 16µM; WRN helicase inh: inconclusive; BLM inh: inconclusive; TRb SRC2 PPI: inactive; APEX1 inh: inactive; TR SRC2 fluor cs: inactive; RECQ1 inh conf: 32µM; ADP FP counter: inactive; RECQ1 inh-2: 79µM

Results for Cc1ccc(C(c2ccc(C)o2)c2cccc([N+](=O)[O-])c2O)o1 ?
RECQ1 inh-1: inconclusive; WRN helicase inh: inconclusive; BLM inh: inactive; TRb SRC2 PPI: inactive; APEX1 inh: inactive; TR SRC2 fluor cs: inactive; RECQ1 inh-2: inconclusive

How did COc1cc(N2CCCC2)c(OC)cc1/C=C(/C#N)c1cccc(F)c1 do in these assays?
RECQ1 inh-1: 4µM; WRN helicase inh: inactive; BLM inh: inactive; TRb SRC2 PPI: inconclusive; APEX1 inh: inactive; TR SRC2 fluor cs: inactive; RECQ1 inh conf: inconclusive; ADP FP counter: inconclusive
